About 8,600 (12%) of roughly 69,000 compounds showed an effect of 50% or more. The entries come from a sample that favours strong results as a whole.

This assay relates to Plasmodium berghei. Put plainly: Screen against P. berghei liver stage (PbLuc), transformed with Luciferase, at 10uM. The class given is functional, HepG2. Particulars: tested at 10 uM.
On to `Oc1coc2cc(OC[C@@H]3CCCN4CCCC[C@H]34)ccc12`, for which the INHIBITION came to 56.2%. As to `Cc1nc(C(=O)N2CCCC(c3nc(C(C)C)cs3)C2)c[nH]1` (centres undefined), the INHIBITION worked out at 8.12%. As for `COC(=O)c1cc(CN2CCC(c3noc(C)n3)CC2)c(C)s1`, the INHIBITION was found to be 7.24%. For `CCn1cc(Cl)c(C(=O)Nc2ccc3c(c2)C(C)(C)C(=O)N3C)n1`, the INHIBITION is 20.9%. For `CCc1nncn1CCNC(=O)N1CCCC(Cc2nccn2C)C1` (centres undefined), the INHIBITION came out at 17.6%. For `CCS(=O)(=O)CC(=O)NC(c1ccc(F)cc1)C1CCCC1` (centres undefined) the value was 42.6%. Under `Cc1cnc(NCC(C)(C)N2CCN(C)CC2)nc1` stands 47.2%. Consider `CCOC(=O)C1CC2(CCCC2)N2CCC(=O)N12` (centres undefined), for which the INHIBITION is given as 0.284%. As for `COCCC(=O)N1CCCCC1c1ccc(F)cc1` (centres undefined), the INHIBITION was 48%. With `O=C(CSc1ccccn1)N1C[C@@H]2CC[C@H]1CN(Cc1cscn1)C2`, the INHIBITION is on record as -38.9%.

Turning to `Cc1cccc(C(=O)N2CCCCC2c2[nH]ncc2S(C)(=O)=O)c1` (centres undefined), the INHIBITION stood at 4.08%.

As for `CCc1nc(CN2CCCC(N(C)CCn3cccn3)C2)no1` (centres undefined), the INHIBITION amounted to 33.7%. As for `CC1CCCN(c2ccccc2OCC(=O)NC2CC2)C1` (centres undefined), the INHIBITION was 42.6%. With `Cc1cnc(CCN(C)C(=O)c2ccc(O)nc2C)s1`, the INHIBITION was 60.2%. Consider `Clc1cnccc1NCc1cccc(COC2CCOCC2)c1`, for which the INHIBITION is 79.7%. Take `CCc1nccn1C1CCCN(C(=O)c2cnn3ccc(C)nc23)C1` (centres undefined): the INHIBITION was 24.6%.

Consider `CCCn1ccnc1-c1nccn1CCn1cnnc1`, for which the INHIBITION is recorded as 50.5%. `CCn1cc(C2CCN(Cc3ccnc(N(C)C)c3)CC2)cn1`: the INHIBITION stood at 66.7%.

For the molecule `CN(C)C(=O)NCc1nnn2c1CN(CC1CCOCC1)CCC2`, the INHIBITION stood at -51%. Regarding `CN(C)C(C(=O)N1Cc2ccccc2C1)c1ccccc1F` (centres undefined), the INHIBITION worked out at 50.8%. For the molecule `CNc1ccc(CC2CCCN(C(=O)c3scnc3C)C2)nn1` (centres undefined), the INHIBITION is given as 26.3%.

`COCC(=O)NCC1CCC(c2ccnc3ncnn23)CC1` (centres undefined): the INHIBITION worked out at 15.5%.

In the case of `Cc1noc(C)c1CCC(=O)NCCc1cccs1`, the INHIBITION is -1.99%.

On to `Cc1cc(C)n2c(CNCCNc3ccccc3)cnc2n1`, for which the INHIBITION was found to be -35.2%. For the molecule `CC(c1ccccc1)N(C)C(=O)Cn1cc(NC(=O)C(C)(C)C)cn1` (centres undefined), the INHIBITION was -41.1%. For the molecule `c1ncn(CC2CCCCN2Cc2csc(-c3ccsc3)n2)n1` (centres undefined), the INHIBITION is -58.7%.

Regarding `COCCn1c2c(ccc1=O)CCN(Cc1ccoc1)CC2`, the INHIBITION amounted to 25.1%.

`CCN1CCN(C(C)CNC(=O)Nc2cnn(CC)c2)CC1` (centres undefined): the INHIBITION was 44.1%. Regarding `COCCNc1nnc(S(=O)(=O)CCC(C)(C)C#N)s1`, the INHIBITION was determined as 52.1%. On to `COC(=O)c1ccc(CNC(=O)Nc2ccc(=O)n(C)c2)cc1`, for which the INHIBITION is reported as 59.3%. Take `c1cc(CNCC2CNc3ccnn3C2)cc(OC2CCCCC2)n1` (centres undefined): the INHIBITION is given as 40.2%.

Turning to `Cc1oc(-c2ccco2)nc1CN1CCc2cncnc2C1`, the INHIBITION was found to be 45.4%. Consider `O=C(O)c1c(-c2cccnc2)ncc2c1CCN(Cc1ccccn1)C2`, for which the INHIBITION was found to be -33.9%. On to `Cc1nnc(NC(=O)C(C)n2ncc(Br)c2C)s1` (centres undefined), for which the INHIBITION was found to be 50.2%. As to `O=C1CCCN1C1CCCN(CCn2cc(Cl)cn2)C1` (centres undefined), the INHIBITION was -63.5%. Turning to `O=c1oc(-c2ccc(F)cc2)nn1CN1CCCCC1`, the INHIBITION was determined as 23.7%. On to `COC(=O)COn1c(OC)nc2ccccc2c1=O`, for which the INHIBITION stood at 52.5%.

As for `Cc1nccc(C2CCCCN2Cc2cccc(F)c2)n1` (centres undefined), the INHIBITION is 43.6%. Regarding `NC1(c2nc(-c3ccccc3)cc(=O)[nH]2)CCCCC1`, the INHIBITION was -10.1%. Regarding `COc1ncc(C(=O)NCc2ccc(Br)cc2)cn1`, the INHIBITION came out at 59.8%. `COC(=O)CC1CCCCN1CC(=O)Nc1ccc(F)cc1Cl` (centres undefined): the INHIBITION amounted to 62.4%. For `O=C(CCc1ccncc1)NCCOc1ncc(Cl)cc1Cl`, the INHIBITION amounted to 3.87%. For `O=C(OCc1cc(=O)n2cc(Br)ccc2n1)c1ccc2c(c1)OCO2` the value was 19.8%; for `O=C(C1CC1)N1CCC2(CCCN2Cc2ccc(F)cc2)CC1`, 13.7%; for `FC(F)(F)Cn1cc(NCc2cscn2)cn1`, 62%. In the case of `COCC1CN(C(=O)CNC(C)=O)Cc2ncnn2C1` (centres undefined), the INHIBITION is given as 6.8%. Under `CN(CCNC(=O)Nc1cnn(C)c1)Cc1ccc(F)cc1` stands 49.3%; under `O=C1OCCN1CCNC(=O)C1(N2CCCCC2)Cc2ccccc2C1`, 6.54%; under `CC(=O)N(C)Cc1cncc(C2CCCN2C2CCOCC2)n1` (centres undefined), 15.925%.

For `Cc1ccc(NCC2(O)CCNCC2)cc1C`, the INHIBITION is 23.1%. Take `Cc1ccc(C(=O)Nc2cc(C(N)=O)ccc2CN(C)C)cc1Cl`: the INHIBITION is reported as 16.4%. Consider `Cc1cc(C)n(CC2CCCN2CCc2ccccn2)n1` (centres undefined), for which the INHIBITION is 44.4%. With `COCC(=O)N1CC[C@@H](O)[C@@H]1Cc1ccccc1`, the INHIBITION turned out to be 37.5%.

Take `NCC1Cc2cc(-c3nccc(N4CCC(O)CC4)n3)cc(F)c2O1` (centres undefined): the INHIBITION amounted to 20.5%. Turning to `O=C(NCc1ccccn1)C1CN(c2nc3ccccc3s2)CCN1` (centres undefined), the INHIBITION is reported as 58.2%. In the case of `O=C(CC1CCC2(CC1)CCN(Cc1nccs1)CC2)N1CC=CC1`, the INHIBITION is on record as 35.2%. Take `CC1(C)CC1(C(=O)N1CC(c2cccnc2)C1)c1ccc(F)cc1` (centres undefined): the INHIBITION is listed as 21.2%. On to `CC(C)Oc1ncnc2c1CCN(Cc1ccc(F)cc1)CC2`, for which the INHIBITION was 60.3%.

Turning to `O=C(c1cccnc1)N1CCCC1C1CCN(Cc2ccccc2)CC1` (centres undefined), the INHIBITION is given as 73.6%.

As for `CN1CCCCC1c1ncc2c(n1)CCN(Cc1ccc(F)cc1)C2` (centres undefined), the INHIBITION was determined as 24.4%. As to `NCc1ccc(Oc2ccc(F)c(F)c2)cc1C(F)(F)F`, the INHIBITION is listed as 26.1%.

On to `Cc1cccc(-c2ccc(C(=O)NCC3CCCO3)c(=O)[nH]2)c1` (centres undefined), for which the INHIBITION was -29.1%. Under `COCCNC(=O)C[C@@H]1COC[C@H]2CN(CC3CCOCC3)C[C@@H]12` stands 36.7%; under `CN(Cc1ccccn1)C(=O)[C@H]1CO[C@H]2CCN(CC3CC3)C[C@H]2C1`, 11.3%.

Values taken from ChEMBL document CHEMBL4513216, “Probing the Open Global Health Chemical Diversity Library for Multistage-Active Starting Points for Next-Generation Antimalarials” (ACS Infect Dis, 2020).
